Data on 37 molecules can be found in publication PMC5540273 (PLoS ONE, 2017).
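Note: KINOMEscan kinase panel screen.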

This test deals with ROS1. The following applies: concentration: 1 μM,replicates: in singlicate; n = 1.
For `Cn1ccc2ncnc(Oc3ccc(NC(=O)Nc4ccnc(C(F)(F)F)c4)c(Cl)c3)c21`, the “%Inh” value came out at 0%. Consider `Cc1ccc(CC(=O)N2CCc3cc(-c4cn(C)c5ncnc(N)c45)ccc32)cc1` [GSK2634758], for which the “%Inh” value turned out to be 9%. The figure for `CS(=O)(=O)c1cccc(CNc2nc(Nc3ccc4c(c3)[C@@H]3C[C@@H]4CNC3=O)ncc2C(F)(F)F)c1` is 86%; for `CNC(=O)c1ccccc1Nc1nc(Nc2cccc(CS(C)(=O)=O)c2)ncc1C.O=CO` [GSK1520489] it is 90%; for `Cn1ccc2ncnc(Oc3ccc(NC(=O)Nc4cccc(C(F)(F)F)c4)c(Cl)c3)c21` it is 12%. Take `CN1CCN(CCNc2nc3cc(Oc4ccc(NC(=O)Nc5cc(C(F)(F)F)ccc5F)cc4)ccc3[nH]2)CC1.Cl.Cl` [GW768504]: the “%Inh” value worked out at 16%.

Regarding `O=C(NCC1CC1)c1ccc(-c2cc(C(=O)NC3CC3)ccc2F)cc1` [GW810445], the “%Inh” value turned out to be 0%. On to `N#Cc1cccc(C(=O)NC2CCN(c3ccnc(Nc4ccc(F)cc4)n3)C2)c1` (stereo not shown) [GSK1379708], for which the “%Inh” value is on record as 13%. With `FC(F)(F)c1cc(Br)cc(Nc2nccc(-c3cnn4ncccc34)n2)c1` [GW810578], the “%Inh” value worked out at 12%. The figure for `Cc1ccn2nc(-c3ccc(F)cc3)c(-c3ccncc3)c2c1.Cl` [GW457859] is 0%; for `C[C@@H](Oc1cc(-n2cnc3cc(-c4cnn(C)c4)ccc32)sc1C(N)=O)c1ccccc1Cl` [GSK580432] it is 27%.

Turning to `Cn1ccc2ncnc(Oc3ccc(NC(=O)Nc4cncc(C(F)(F)F)c4)c(Cl)c3)c21`, the “%Inh” value is given as 0%. For `CS(=O)(=O)Nc1ccc(-c2ccnc3[nH]ccc23)cc1` [GSK993273] the value was 9%; for `O=C(Nc1n[nH]c2cc(-c3ccco3)ccc12)C1CC1` [SB-737447], 2%; for `OCCn1cc(-c2cnc3nnn(Cc4ccc5ncccc5c4)c3n2)cn1`, 0%. Consider `Cc1ccc(Nc2ccnc(Nc3ccc4c(c3)CS(=O)(=O)C4)n2)cc1O.Cl` [GW579362], for which the “%Inh” value is given as 81%. Consider `Cn1ccc2ncnc(Oc3ccc(NC(=O)Nc4cccc(C(F)(F)F)c4)c(F)c3)c21`, for which the “%Inh” value is 53%. In the case of `CCOC(=O)N1CCC(n2cnc(-c3ccc(F)cc3)c2-c2ccnc(N)n2)CC1` [SB-219952], the “%Inh” value is 15%.

As to `CCn1c(-c2nonc2N)nc2cncc(Br)c21` [SB-738004], the “%Inh” value was 7%. As for `Cl.c1ccc(Oc2ccc(Nc3ccnc4cc(-c5ccc(CN6CCNCC6)o5)ccc34)cc2)nc1` [GW567142], the “%Inh” value came out at 0%. With `COc1cccc(C2=C(Nc3cccc(Cl)c3)C(=O)NC2=O)c1` [SB-341556], the “%Inh” value is listed as 0%. The figure for `CS(=O)c1ccc(-c2coc3ccc(-c4n[nH]c(=O)o4)cc23)cc1` (stereo not shown) is 0%. On to `COC(=O)Nc1nc2cc(Oc3ccc(NC(=O)Nc4cc(C(F)(F)F)ccc4Cl)cc3)ccc2[nH]1.Cl` [GW697465], for which the “%Inh” value amounted to 42%.

Regarding `Cn1cc(-c2cccc3c(N)c(C(N)=O)nnc23)cn1`, the “%Inh” value stood at 6%. For `C[C@@H]1CCN(C(=O)N2CCCC2)C[C@@H]1N(C)c1ncnc2[nH]ccc12`, the “%Inh” value is on record as 23%. Take `Cc1ccc2c(-c3ccnc(Nc4ccc(C(F)(F)F)cc4)n3)cnn2n1` [GW819776]: the “%Inh” value came to 41%. Take `C[C@@H](Oc1cc(-n2cnc3cc(-c4ccncc4)ccc32)sc1C(N)=O)c1ccccc1Cl` [GSK479719]: the “%Inh” value was found to be 8%. `CCNCC(Cc1ccccc1)NC(=O)c1cc(Br)c(-c2ccnc3[nH]ccc23)s1.Cl.Cl` (stereo not shown) [GSK1383280]: the “%Inh” value was found to be 44%. For `Cc1nnc(-c2ccc3occ(-c4ccc(S(C)=O)cc4)c3n2)o1` (stereo not shown) the value was 0%; for `COc1cc2nccc(Nc3ccc(Oc4ccccc4)cc3)c2cc1OC.Cl` [GI261656], 27%; for `COc1cccc(OC)c1C(=O)Nc1cccc(-c2nn3ccccc3c2-c2ccnc(Nc3cccc(F)c3)n2)c1` [GSK361065], 4%. For `COc1cc(Nc2nccc(N3CCC(NC(=O)c4cccc(C#N)c4)C3)n2)cc(OC)c1OC` (stereo not shown) [GSK1379751] the value was 9%; for `O=C(Nc1cccc(C(F)(F)F)c1)c1cccc(Oc2ccc3nccn3n2)c1`, 6%. As for `CC(C)c1nc(-c2cccc(NS(=O)(=O)c3ccccc3)c2)c(-c2ccnc(Nc3ccc4c(c3)CN(C)CC4)n2)s1` [GSK1649598], the “%Inh” value amounted to 0%.

Regarding `CN1CCN(CCCNc2nccc(-c3c(-c4ccc(F)cc4)nn4cc(C(N)=O)ccc34)n2)CC1` [GW622475], the “%Inh” value is reported as 4%. For `CC(=O)c1c(-c2ccncc2)[nH]c(-c2ccncc2)c1C` [GW493036] the value was 0%; for `COC(=O)c1cccc(NC(=O)NC2CCN(c3ccnc(NCc4ccc(F)cc4)n3)CC2)c1` [GSK1379860], 8%.
